Shh pathway inh = blocks Sonic Hedgehog signaling; Shh-LIGHT2 Gli-luciferase reporter, 30 h; inhibition, % (no concentration beside the values); 22,000 tested, 2.1% active; AID 2313;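 active = mean inhibition across valid replicates above about 65%, limit read from the data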;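 also: pathway switched on by Shh-conditioned medium diluted 1 in 25 in low serum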
MITF inhib = inhibitors of MITF; TRPM1 promoter luciferase, luminescence, 24 h; inhibition, % (no concentration beside the values); 37,000 tested, 0.28% active; in the data active = inhibition above about 85%;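 also: human melanocyte line stably carrying TRPM1 promoter luciferase reporter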
NOMO-1 viab = STK33 inhibitor candidate reducing NOMO-1 cell viability; NOMO-1 AML viability, CellTiter-Glo luminescence, 72 h; inhibition, % (no concentration beside the values); 37,000 tested, 7.5% active; AID 2330; in the data active = inhibition above about 80%
* hit, by the source's call; ? = inconclusive; · = no result given. Only some compounds are listed: those with a hit (about 7.9% of all), similar ones and a draw of the others.

SMILES	Shh pathway inh	MITF inhib	NOMO-1 viab
O=C(Nc1sc2c(c1C(=O)NCc1ccco1)CCCC2)c1sc2ccccc2c1Cl	·	-18.3	70.4
C[C@H]1CN([C@@H](C)CO)C(=O)c2cc(NC(=O)Nc3ccc(F)cc3)ccc2O[C@H]1CN(C)Cc1ccc(Cl)c(Cl)c1	·	5.3	99.4*
COc1ccc(CC(=O)Nc2cccc(-c3nnc(-c4ccc(C)cc4)o3)c2)cc1OC	·	100.9*	122.3*
C[C@@H]1CN([C@@H](C)CO)C(=O)c2cccc(NC(=O)C3CCCCC3)c2O[C@H]1CN(C)Cc1ccc(C(F)(F)F)cc1	26.0	22.0	105.3*
COc1ccc(S(=O)(=O)N(C)CC(=O)N2CCOCC2)cc1OC	·	-8.8	-20.2
CCOC(=O)c1ccc(NC(=O)C(C)Sc2nc3ccccc3[nH]2)cc1 (stereo not given)	·	-17.8	20.5
CCS(=O)(=O)Nc1cccc(C(=O)CC2(O)C(=O)Nc3ccccc32)c1 (stereo not given)	-23.3	-2.5	11.8
C[C@H](CO)N1C[C@H](C)[C@@H](CN(C)Cc2ccc(C(=O)O)cc2)Oc2c(NC(=O)Nc3ccc4c(c3)OCO4)cccc2C1=O	0.2	-1.0	10.9
C[C@H](CO)N1C[C@H](C)[C@H](CN(C)CC2CCCCC2)Oc2ccc(NC(=O)Cn3cnnn3)cc2CC1=O	-39.3	-6.5	32.6
Cc1cccc(OCCn2c(C(C)O)nc3ccccc32)c1 (stereo not given)	·	-6.2	17.8
Cc1noc(C)c1S(=O)(=O)Nc1cccc2c1O[C@H](CN(C)S(=O)(=O)c1ccc(Cl)cc1)[C@H](C)CN([C@@H](C)CO)C2=O	-58.2	14.9	77.6
COc1cccc(CN2c3cccc4cccc(c34)S2(=O)=O)c1	-12.2	10.1	24.3
C[C@H](CO)N1C[C@H](C)[C@@H](CN(C)Cc2ccccc2)Oc2c(NC(=O)NC3CCCCC3)cccc2C1=O	0.1	12.1	83.8*
COc1ccc(OC)c(C2C(C(=O)c3ccco3)C(=O)C(=O)N2Cc2cccnc2)c1 (stereo not given)	·	3.7	38.5
COc1ccc(C(=O)NC(c2ccc(OC)c(OC)c2)c2cc(Cl)c3cccnc3c2O)cc1 (stereo not given)	·	60.0	121.6*
CC(C)(C)NC(=O)CC(c1ccccc1)c1ccccc1	13.4	8.2	28.1
CC(O)c1nc2ccccc2n1CCOc1ccc(F)cc1 (stereo not given)	·	1.5	11.0
C[C@H]1CN([C@@H](C)CO)C(=O)c2cccc(NS(=O)(=O)c3ccc(Cl)cc3)c2O[C@H]1CN(C)Cc1ccc(-c2ccccc2)cc1	52.0	10.9	83.7*
CCOC(=O)c1c(NC(=O)CSc2nnc(C)s2)sc(C)c1C	·	-11.0	8.7
CCC(=O)c1ccc2c(c1)N(CC(C)N(C)C)c1ccccc1S2 (stereo not given)	53.2	-3.7	84.5*
Cc1cc(Cl)ccc1OCC(O)CN1CCC(CN2C(=O)c3cccc4cccc(c34)C2=O)CC1 (stereo not given)	·	0.5	119.2*
Cc1nn(C)c(-c2n[nH]c(=S)n2-c2ccc(CC(=O)O)cc2)c1Br	·	-0.8	-14.4
C[C@@H]1CN([C@H](C)CO)C(=O)c2cccc(NC(=O)Nc3ccc4c(c3)OCO4)c2O[C@H]1CN(C)Cc1ccc(Cl)c(Cl)c1	-3.7	12.2	87.1*
O=C(CSc1nc2ccccc2nc1N1CCOCC1)NCc1ccc2c(c1)OCO2	?	-5.3	9.8
CCCCC/C=C\C/C=C\C(O)CCCCCCC(=O)O (stereo not given)	-2.3	4.5	33.5
SMILES	Shh pathway inh	MITF inhib	NOMO-1 viab
COc1ccc(CN(C)C[C@@H]2Oc3ccc(NC(=O)Nc4cccc5ccccc45)cc3CC(=O)N([C@@H](C)CO)C[C@@H]2C)cc1	68.6*	-7.9	24.7
O=c1[nH]c(=O)n(C2C[C@H](O)[C@@H](CO)O2)cc1C(F)(F)F (stereo not given in full)	-17.2	1.0	108.2*
C[C@H]1CN([C@@H](C)CO)C(=O)c2cc(NC(=O)Cc3cn(C)c4ccccc34)ccc2O[C@@H]1CN(C)Cc1ccncc1	·	22.1	95.8*
CNC[C@H]1Oc2ccc(NC(=O)C3CCCCC3)cc2CC(=O)N([C@@H](C)CO)C[C@@H]1C	39.6	-1.9	-7.1
COc1ccc(NC(=O)Nc2cccc3c2O[C@@H](CN(C)C(=O)Nc2cccc4ccccc24)[C@H](C)CN([C@@H](C)CO)C3=O)cc1	-49.2	1.3	33.0
COc1ccc(CN(C)C[C@@H]2Oc3c(NC(=O)Nc4ccc(C(F)(F)F)cc4)cccc3C(=O)N([C@@H](C)CO)C[C@@H]2C)cc1	-22.7	-8.8	11.0
O=C(COc1cc(Cl)c(Cl)cc1Cl)Nc1ccccc1C(=O)N1CCCCC1	·	3.6	15.0
Cc1ccc(S(=O)(=O)NCc2ccccc2)cc1	·	-24.1	11.8
C[C@@H]1CN([C@H](C)CO)C(=O)c2cccc(N(C)C)c2O[C@@H]1CN(C)Cc1ccc(Cl)c(Cl)c1	-12.7	-1.7	18.9
Cc1cc(C)c(S(=O)(=O)NCC(=O)Nc2ccc(C(C)C)cc2)c(C)c1	·	5.8	94.5*
CCCCC/C=C\C/C=C\C/C=C\C/C=C\CCCCCC(=O)O	-10.0	-6.1	19.2
C[C@@H]1CN([C@H](C)CO)C(=O)c2cccc(NS(=O)(=O)c3cn(C)cn3)c2O[C@@H]1CN(C)C(=O)Nc1ccc2c(c1)OCO2	-31.0	-1.1	12.4
Cc1ccc(N(CC(=O)Nc2cc(Cl)ccc2Cl)S(C)(=O)=O)cc1C	·	13.3	3.5
COC(=O)C[C@H]1C(C)(C)[C@H](OC(C)=O)[C@]2(O)CC3=C4CC(=O)O[C@@H](c5ccoc5)[C@]4(C)CCC3[C@@]1(C)C2=O (stereo not given in full)	14.0	-8.9	19.9
CCOC(=O)NC(=O)CSc1nc2ccccc2s1	·	18.9	3.1
Cn1c(=O)c2c(nc(SCc3nn[nH]n3)n2Cc2ccccc2)n(C)c1=O	·	-7.1	-17.9
C[C@@H]1CCCCO[C@@H](CN(C)C(=O)CCCN(C)C)[C@@H](C)CN([C@H](C)CO)C(=O)c2cc(NC(=O)c3ccccc3)ccc2O1	·	-10.6	-36.3
CCCOc1ccc2nc(NC(=O)OC)[nH]c2c1	48.6	-1.0	104.5*
COc1cccc(OC)c1C(=O)Nc1ccc(Cl)c(-c2nc3ncccc3o2)c1	·	-5.8	-7.4
Cc1cc(C(=O)Nc2cccc3c2O[C@@H](CN(C)Cc2ccc(Oc4ccccc4)cc2)[C@H](C)CN([C@@H](C)CO)C3=O)n(C)n1	-35.2	53.2	101.8*
Cc1coc(C)c1C(=O)CC1(O)C(=O)N(Cc2ccccc2)c2ccccc21 (stereo not given)	·	40.9	16.5
COc1ccc(CN(C)C[C@H]2Oc3c(NC(=O)Nc4ccc(C(F)(F)F)cc4)cccc3C(=O)N([C@@H](C)CO)C[C@@H]2C)cc1	?	35.8	101.0*
C[C@H]1CN([C@@H](C)CO)C(=O)Cc2cc(NC(=O)C3CC3)ccc2O[C@@H]1CN(C)Cc1ccc(C(=O)Nc2ccccc2N)cc1	·	-1.8	54.7
O=C(COc1ccc(Cl)cc1Cl)Nc1cc(C(=O)O)cc(C(=O)O)c1	·	-13.1	15.4
CC1(O)CC(=O)c2c(ccc3c2C(=O)c2cccc(O)c2C3=O)C1 (stereo not given)	-28.8	11.0	95.2*
Cc1cc(Cl)cc(Cl)c1OCC(=O)Nc1ccc(Cl)c(-c2nc3ncccc3o2)c1	·	14.8	25.1
N#Cc1ccc(NC(=O)C2CCCCC2C(=O)O)cc1 (stereo not given)	·	3.1	-5.1
C[C@@H]1CN([C@@H](C)CO)C(=O)c2cccc(NC(=O)C3CCOCC3)c2O[C@H]1CN(C)C	-14.6	5.7	6.7
COc1ccc(NC(=O)Nc2cccc3c2O[C@@H](CN(C)Cc2ccc(C(=O)Nc4ccccc4N)cc2)[C@H](C)CN([C@H](C)CO)C3=O)cc1	·	19.4	125.3*

Screens (PubChem)
